Records with an inconclusive call do not appear. Activity calls are given as the source filed them. Unless noted, calls come from the whole dose curve; as a rule, active = well fitted curve in the direction sought with a large enough effect in the repeat runs; inconclusive = weak or mixed curves; inactive = no such curve, though single readings can be large; an effect the other way counts as inactive or inconclusive.

A short description of assay [1]: qHTS assay to identify small molecule agonists of the peroxisome proliferator-activated receptor delta (PPARd) signaling pathway - cell viability counter screen (AID 743211). Note: nearly all actives have a fitted effect of over 55% in size. Note: potency is the fitted concentration of half-maximal effect. The note with it: PPARd-bla HEK293H viability, CellTiter-Glo luminescence, 17 h; series mostly up to 62.6 µM. The method, boiled down:
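qHTS cell viability: PPARd-bla HEK293H; 17 h cpd, 37C; CellTiter-Glo, luminescence at 30 min RT.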
On the technique in general: Quantitative high-throughput screening tests each substance at several concentrations.

The nature of assay [2]: qHTS assay to identify small molecule antagonists of the peroxisome proliferator-activated receptor delta (PPARd) signaling pathway - cell viability counter screen (AID 743213). Note: nearly all actives have a fitted effect of over 50% in size. The note with it: PPARd-bla HEK293H viability, CellTiter-Glo luminescence, 17 h; series mostly up to 62 µM. A digest of the protocol:
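Cytotoxicity counter screen: CellTiter-Glo luminescence read 30 min after addition, in the same wells as the reporter assay. There, PPARd UAS-bla HEK293H cells (3000/well) were treated 17 h at 37 C with compound and 300 nM L165041.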

A short description of assay [3]: qHTS assay to identify small molecule antagonists of the farnesoid-X-receptor (FXR) signaling pathway - cell viability counter screen (AID 743221; active = well fitted cell-killing curve with a large enough effect in the repeat runs, not every such curve was filed as active; note: nearly all actives have a fitted effect of over 50% in size). The note with it: FXR-bla HEK293T viability, CellTiter-Glo luminescence, 16 h; series mostly up to 62.6 µM. A digest of the protocol:
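After a 5 h settling period, FXR-bla HEK 293T cells receive compound and chenodeoxycholic acid (50 uM final) and incubate 16 h at 37 C; CellTiter-Glo luminescence, read after 30 min at room temperature, reports cell viability.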

Assay [4] deals with Vitamin D3 receptor (Homo sapiens) (UniProt P11473). The assay can be described thus: qHTS assay to identify small molecule agonists of the vitamin D receptor (VDR) signaling pathway (AID 743222; calls by dose curve). The note with it: HEK293T VDR-UAS-bla, beta-lactamase FRET ratio, 16 h; series mostly up to 63.5 µM. The method, boiled down: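 Agonist activity measured in VDR-bla reporter cells. Exposure 16 h, 37C, 5% CO2; detection by B/G FRET substrate, 2 h RT.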

The target is the same in assay [5]. The assay can be described thus: qHTS assay to identify small molecule antagonists of the vitamin D receptor (VDR) signaling pathway (AID 743223; active = well fitted inhibition curve with a large enough effect in the signal ratio in the repeat runs, not every such curve was filed as active; the % refers to the signal ratio). The note with it: VDR-UAS-bla HEK293T, beta-lactamase FRET ratio, 16 h; series mostly up to 61 µM. The method, boiled down:
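Reporter line VDR-bla; stimulus 1alpha,25-(OH)2 vitamin D3, 3 nM final; compound co-addition, 16 h 37C/5% CO2; LiveBLAzer B/G substrate 2 h RT; fluorescence intensity.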

Assay [6] can be described thus: qHTS assay to identify small molecule agonists of the farnesoid-X-receptor (FXR) signaling pathway - cell viability counter screen (AID 743218). Note: nearly all actives have a fitted effect of over 45% in size. The note with it: FXR-bla HEK293T viability, CellTiter-Glo luminescence, 16 h; series mostly up to 62.6 µM. A digest of the protocol: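 In GeneBLAzer FXR-UAS-bla HEK 293T cells, compounds act for 16 h at 37 C. Cell viability is then scored in the reporter wells by CellTiter-Glo, 30 min at RT, luminescence.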

Assay [7] addresses Peroxisome proliferator-activated receptor delta (Homo sapiens) (UniProt Q03181). The assay can be described thus: qHTS assay to identify small molecule antagonists of the peroxisome proliferator-activated receptor delta (PPARd) signaling pathway (AID 743215; active = well fitted inhibition curve with a large enough effect in the signal ratio in the repeat runs, not every such curve was filed as active; the % refers to the signal ratio;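 note: cells stimulated with agonist L165041 at 300 nM final during compound exposure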). The note with it: HEK293H PPARd-UAS-bla, beta-lactamase FRET ratio, antagonist, 17 h; series mostly up to 62 µM. The method, boiled down:
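Antagonist-mode beta-lactamase reporter screen: HEK293H cells with UAS-bla under PPARd control, stimulated by 300 nM L165041 (final) alongside test compound for 17 h at 37 C, then FRET fluorescence after 2 h substrate incubation.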

Assay [8] has as its target Bile acid receptor (Homo sapiens) (UniProt Q96RI1). The assay can be described thus: qHTS assay to identify small molecule antagonists of the farnesoid-X-receptor (FXR) signaling pathway (AID 743217; active = well fitted inhibition curve with a large enough effect in the signal ratio in the repeat runs, not every such curve was filed as active; the % refers to the signal ratio). The note with it: HEK293T FXR-UAS-bla, beta-lactamase ratio, CDCA-stimulated, 16 h; series mostly up to 62.6 µM. The method, boiled down:
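Beta-lactamase reporter under UAS control in HEK 293T cells; compound exposure 16 h at 37 °C in the presence of chenodeoxycholic acid (50 uM final); signal from B/G FRET substrate after 2 h at room temperature.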

For assay [9] the target is unchanged. The assay can be described thus: qHTS assay to identify small molecule agonists of the farnesoid-X-receptor (FXR) signaling pathway (AID 743220; active = well fitted activation curve with a large enough effect in the signal ratio in the repeat runs, not every such curve was filed as active; the % refers to the signal ratio). The note with it: HEK293T FXR-UAS-bla, beta-lactamase FRET ratio, 16 h; series mostly up to 62.6 µM. The method, boiled down:
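Beta-lactamase reporter under UAS control in GeneBLAzer FXR HEK 293T cells (5000/well) measured with LiveBLAzer FRET substrate after 2 h at room temperature. Compound exposure lasted 16 h at 37C.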

The target of assay [10] is Peroxisome proliferator-activated receptor delta (Homo sapiens) (UniProt Q03181). In words: qHTS assay to identify small molecule agonists of the peroxisome proliferator-activated receptor delta (PPARd) signaling pathway (AID 743212; calls by dose curve). The note with it: HEK293H PPARd-UAS-bla, beta-lactamase FRET ratio, 17 h; series mostly up to 62.6 µM. A digest of the protocol:
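GeneBLAzer PPARd UAS-bla HEK293H cells (beta-lactamase reporter under UAS control), plated and rested 5 h at 37 C, then exposed to compounds in DMSO at 37 C; LiveBLAzer B/G FRET substrate added, 2 h room temperature, fluorescence read.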
% is set by controls: 0 for no effect and ±100 for the full control effect.

Peroxisome proliferator-activated receptor delta (Homo sapiens), sequence (Q03181 whole entry, looked up): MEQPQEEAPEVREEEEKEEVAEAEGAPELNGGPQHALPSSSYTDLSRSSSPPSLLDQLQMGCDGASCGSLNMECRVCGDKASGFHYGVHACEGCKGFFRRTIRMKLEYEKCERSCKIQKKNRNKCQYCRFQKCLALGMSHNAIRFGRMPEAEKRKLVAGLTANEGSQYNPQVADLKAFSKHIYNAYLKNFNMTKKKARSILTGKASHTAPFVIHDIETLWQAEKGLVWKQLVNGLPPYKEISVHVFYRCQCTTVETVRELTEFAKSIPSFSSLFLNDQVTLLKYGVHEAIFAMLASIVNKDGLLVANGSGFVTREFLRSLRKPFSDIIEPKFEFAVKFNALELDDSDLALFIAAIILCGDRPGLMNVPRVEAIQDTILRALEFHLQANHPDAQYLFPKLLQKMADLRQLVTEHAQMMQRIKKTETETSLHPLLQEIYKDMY
Vitamin D3 receptor (Homo sapiens), sequence (P11473 whole entry, looked up): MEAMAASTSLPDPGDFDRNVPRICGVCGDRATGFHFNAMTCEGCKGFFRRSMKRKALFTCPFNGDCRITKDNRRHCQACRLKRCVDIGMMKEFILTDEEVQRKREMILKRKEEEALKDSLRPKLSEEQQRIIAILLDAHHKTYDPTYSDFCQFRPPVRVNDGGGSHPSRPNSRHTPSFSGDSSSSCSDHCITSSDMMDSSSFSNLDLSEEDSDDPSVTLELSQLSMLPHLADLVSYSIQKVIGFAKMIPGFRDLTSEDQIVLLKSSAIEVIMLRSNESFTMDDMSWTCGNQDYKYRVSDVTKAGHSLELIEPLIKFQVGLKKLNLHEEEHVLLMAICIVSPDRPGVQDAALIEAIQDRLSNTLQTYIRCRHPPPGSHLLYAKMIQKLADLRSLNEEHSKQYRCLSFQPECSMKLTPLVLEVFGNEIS
Bile acid receptor (Homo sapiens), sequence (Q96RI1 whole entry, looked up): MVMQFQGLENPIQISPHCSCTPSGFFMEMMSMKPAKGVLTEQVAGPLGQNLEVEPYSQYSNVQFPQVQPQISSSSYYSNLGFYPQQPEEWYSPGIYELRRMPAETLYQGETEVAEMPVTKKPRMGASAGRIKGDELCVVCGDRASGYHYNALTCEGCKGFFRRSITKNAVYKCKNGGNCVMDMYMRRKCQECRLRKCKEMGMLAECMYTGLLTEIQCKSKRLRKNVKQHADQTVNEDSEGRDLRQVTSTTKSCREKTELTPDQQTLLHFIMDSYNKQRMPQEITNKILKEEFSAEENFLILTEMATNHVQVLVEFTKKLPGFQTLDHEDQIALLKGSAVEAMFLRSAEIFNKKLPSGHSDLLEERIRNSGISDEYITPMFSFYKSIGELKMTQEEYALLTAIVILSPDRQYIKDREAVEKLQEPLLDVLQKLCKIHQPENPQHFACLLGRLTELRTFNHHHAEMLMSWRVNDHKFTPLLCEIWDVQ

For `O=C1N=C(O)CN1/N=C/c1ccc(-c2ccc([N+](=O)[O-])cc2)o1`, the Potency result in [1], in assay [2], in assay [3], in assay [4] and in [5] was “inactive” in each case.
With `Nc1c(S(=O)(=O)O)cc(Br)c2c1C(=O)c1ccccc1C2=O`, the Potency entry in [1], in assay [2], in assay [6], in assay [3], in [4] and in assay [5] was “inactive” each time.
With `CC1Cc2ccccc2N1NC(=O)c1ccc(Cl)c(S(N)(=O)=O)c1` (stereo not given), the Potency result in [1], in [2], in assay [6] and in assay [3] was “inactive” throughout.
On to `CCCCC(CC)COC(=O)/C=C\C(=O)OCC(CC)CCCC` (stereo not given), for which the Potency entry in assay [1], in assay [2], in assay [6], in [3], in [4] and in assay [5] was “inactive” in each case. Further, in assay [7], the result was inactive.
As to `COC(=O)c1ccc(C(=O)OC)cc1`, the Potency entry in [1], in assay [2], in [6], in assay [3], in assay [4] and in [5] was “inactive” in each case.
`S=c1nc[nH]c2nc[nH]c12`: the Potency in assay [1] was 23.9 µM (active). Also, the outcome in assay [7] was inactive. Besides, the Potency result in assay [6] and in [5] was “inactive” in each case.
As to `Cc1cc(NS(=O)(=O)c2ccc(N)cc2)no1`, the Potency result in assay [1], in assay [2], in assay [6], in assay [3], in assay [4] and in assay [5] was “inactive” throughout. Further, the result in [8] and in [9] was inactive.
As to `Cc1cc(Cc2ccc(N)c(C)c2)ccc1N`, the Potency entry in assay [1], in assay [2], in assay [6] and in assay [3] was “inactive” throughout. The outcome in assay [8] and in assay [9] was inactive.
For `Oc1c(Cl)cc(Cl)c(Cl)c1Cl`, the Potency entry in assay [1], in assay [2], in [3] and in assay [4] was “inactive” throughout. The result in assay [7] and in [9] was inactive.
Consider `CN(C)c1cccc(O)c1`, for which the Potency result in assay [1], in [6], in assay [3], in assay [4] and in [5] was “inactive” throughout. For the same molecule, the result in assay [7] was inactive.
On to `CC1=CC[C@H]2C[C@@H]1C2(C)C`, for which the Potency result in [1], in [2], in [6], in assay [3] and in assay [4] was “inactive” in each case.
With `OCC#CCO`, the Potency result in assay [1], in assay [2], in [6], in [3], in assay [4] and in assay [5] was “inactive” each time. Moreover, the outcome in [8] and in [9] was inactive.
As to `c1ccc2ccccc2c1`, the Potency entry in assay [1], in [2], in assay [6], in assay [3], in [4] and in [5] was “inactive” in each case. The outcome in assay [7], in assay [8] and in assay [9] was inactive.
In the case of `CCOC(=O)C1OC1c1ccccc1` (stereo not given), the Potency entry in assay [1], in assay [2], in assay [6], in assay [3], in [4] and in [5] was “inactive” in each case. Moreover, the outcome in assay [7] was inactive.
On to `OC[C@@H](O)[C@@H](O)[C@H](O)[C@@H](O)CO`, for which the Potency entry in assay [1], in assay [2], in assay [6], in [3] and in [4] was “inactive” each time.
As to `C=C1C2CCC(C2)C1(C)C` (stereo not given), the Potency entry in [1], in assay [2], in [6], in [3], in assay [4] and in assay [5] was “inactive” each time. Further, the outcome in assay [7] was inactive.
Take `C=C(C)C(=O)OCCC[Si](OC)(OC)OC`: the Potency entry in assay [1], in [2], in [6] and in assay [3] was “inactive” throughout. The outcome in assay [7] was inactive.
`O=C1CCCCC1`: the Potency entry in [1], in [2], in assay [6], in assay [3], in assay [4] and in [5] was “inactive” in each case. Moreover, the result in assay [7] was inactive.
For `CCCCC(CC)C(=O)OCCOCCOCCOC(=O)C(CC)CCCC` (stereo not given), the Potency result in assay [1], in assay [2], in assay [6], in [3], in assay [4] and in assay [5] was “inactive” throughout. Further, in assay [7], the result was inactive.
Consider `OC1CCCC1`, for which the Potency result in assay [1], in assay [2], in assay [6], in assay [3], in assay [4] and in assay [5] was “inactive” each time. In addition, the outcome in [7] was inactive.
Consider `CC(C)n1c(/C=C/[C@@H](O)C[C@@H](O)CC(=O)O)c(-c2ccc(F)cc2)c2ccccc21`, for which the Potency result in assay [1], in [6] and in [3] was “inactive” each time.
With `CC(=O)Nc1ccc(C(=O)O)cc1`, the Potency result in assay [1], in [2], in [6] and in assay [3] was “inactive” throughout.
Regarding `CCCCOCCOCCOC(=O)CCCCC(=O)OCCOCCOCCCC`, the result in assay [10], in assay [7], in assay [8] and in [9] was inactive. Besides, the Potency result in assay [2], in [6], in assay [3], in [4] and in assay [5] was “inactive” in each case.
On to `COCC(C)O` (stereo not given), for which the Potency entry in assay [1], in [2], in assay [6], in assay [3], in assay [4] and in [5] was “inactive” throughout.
With `O=S(=O)(O)CCS`, the result in assay [10], in assay [7], in assay [8] and in assay [9] was inactive. Moreover, the Potency entry in [2], in assay [6] and in [3] was “inactive” each time.
For `NCCNCCNCCNCCN`, the Potency entry in assay [1], in [2], in assay [6], in assay [3] and in assay [4] was “inactive” each time. Moreover, the result in assay [7] was inactive. Besides, in [5], the activity change, negative = inhibition was 2.31% [at 6.95 µM] (inactive).
With `Cc1ccc(C)c(C)c1`, the Potency entry in assay [1], in assay [2], in assay [6], in assay [3], in [4] and in [5] was “inactive” throughout. In addition, the result in [7] was inactive.
For the molecule `C/C=C(C)/C=C/C=C(C)C`, the Potency entry in assay [1], in [2], in assay [3], in assay [4] and in [5] was “inactive” throughout.
On to `CC1COc2ccccc2N1C(=O)C(Cl)Cl` (stereo not given), for which the Potency entry in [2], in [6], in assay [3] and in [4] was “inactive” each time. Besides, the result in assay [7] was inactive.
Take `CC1=C(/C=C/C(C)=C/C=C/C(C)=C/CO)C(C)(C)CCC1`: the Potency result in assay [2], in assay [6], in [3] and in [5] was “inactive” in each case. In [7], the outcome was inactive.
As to `O=[N+]([O-])C(CO)(CO)CO`, the Potency result in assay [2], in assay [6], in assay [3], in assay [4] and in assay [5] was “inactive” each time. Further, the result in assay [7] was inactive.
For `CC[Si](OC(C)=O)(OC(C)=O)OC(C)=O`, the Potency entry in assay [2], in assay [6], in [3], in assay [4] and in assay [5] was “inactive” each time. Further, the result in [7] was inactive.

Source of the values: PubChem BioAssay (Tox21).
